PubChem BioAssay (NCI)
Values joined by “and” are separate entries in the source; they are usually repeats but may differ in a detail not shown here. Identical values can stand only once. About 83,000 compounds went through this panel and 20% of them were active in at least one assay; those are over-represented in the sample as a whole.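 Testing used 96-well plates and a 48-hour single-concentration exposure. Example: -40 means 40% of the starting cells died.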 Unmarked numbers belong to inactive results. Active and inactive are the calls of the source. The calls were made as follows: active = growth percent below 10; inactive = the rest.

How the values were obtained:
Assay in all cases: NCI-60 one-dose screen, 48 h (100 = growth as untreated, 0 = no growth, -100 = all killed)
Details in all cases: 10 µM unless noted
[1] = test system: DU-145 prostate
[2] = test system: K-562 leukemia
[3] = test system: MALME-3M melanoma
[4] = test system: MDA-MB-231 breast
[5] = test system: RXF 393 renal
[6] = test system: SF-268 CNS
[7] = test system: SF-295 CNS
[8] = test system: SF-539 CNS
[9] = test system: UACC-257 melanoma
[10] = test system: M14 melanoma

Row | SMILES | growth [1] | growth [2] | growth [3] | growth [4] | growth [5] | growth [6] | growth [7] | growth [8] | growth [9] | growth [10]
1 | C=C(C)[C@@H]1CC[C@]2(C)[C@H](CC(=O)N[C@H]3[C@@H]4C[C@](C)(C(=O)OC)CC[C@]4(C)CC[C@]32C)[C@@]1(C)CCC#N | 94.4% | 50.3% | 86.7% | 79.7% | 83% | 81.2% | 81.2% | 95.9% | 83.7% | 86.8%
2 | OCCN1CCN(c2cc(-c3cccc(OC(F)(F)F)c3)nc3ccc(N4CCCC4)cc23)CC1 | 58% | -10.2% (active) | 34.6% | 58.2% | 51% | 66.6% | 72.5% | 66.4% | 65.2% | 27.5%
3 | O=C(NNC(=S)Nc1ccccc1)c1ccncc1 | 115% | 106% | 108% | 111% | 114% | 105% | 110% | 100% | 110% | 107%
4 | CC(=O)N1N=C(c2ccc(F)cc2)CC1c1sc(N(C)Cc2ccccc2)nc1Cl (stereo not given) | 103% | 75.1% | 102% | 101% | 101% | 87.1% | 97.6% | 104% | 118% | 95.2%
5 | COC(=O)/C=C1/SC(N2N=C(c3cccs3)CC2c2ccc(F)cc2)=NC1=O (stereo not given) | 31% | 5.16% (active) | 79.7% | 35% | 48.7% | 32.4% | 91.4% | 91.6% | 84.4% | 50.8%
6 | N#CC(Cc1cccc2ccccc12)c1cc2ccccc2[nH]1 (stereo not given) | 103% | 86.6% | 81.9% | 81.4% | 87.8% | 89.3% | 95.9% | 102% | 93.9% | 82.6%
7 | Cn1cc(-c2csc(-c3cn(CCOC(N)=O)c4ccccc34)n2)c2cccnc21 | 103% | 27.3% | 66.4% | 80.4% | 91.4% | 95.8% | 86.2% | 92.7% | 88% | 71.1%
8 | O=C(O)C1C2CCC1C(O)C2 (stereo not given) | 100% and 108% | 107% and 92.7% | 109% and 86.3% | 103% and 113% | 111% and 116% | 97.7% and 101% | 108% and 121% | 94.9% and 101% | 100% and 103% | 98.8% and 95.4%
9 | COc1cc2ncnc(Nc3ccc(F)c(Cl)c3)c2cc1OCC(=O)N1CCCCC1 | 53.8% | 73.6% | 99.1% | 105% | 84.8% | 80% | 92.1% | 104% | 101% | 85.5%
10 | Cc1ccc(S(=O)(=O)OC[C@@]2(C)CC[C@]3(C)CC[C@]4(C)C(=C3C2)C=C[C@@H]2[C@@]3(C)CCCNC(C)(C)[C@@H]3CC[C@]24C)cc1 | -1.23% (active) | -28.1% (active) | 15.1% | -43.7% (active) | -7.17% (active) | 74.7% | 102% | 1.1% (active) | 61.9% | -64.9% (active)
11 | CCOC(=O)c1cnn(CC(O)CC)c1NC(=O)NCc1ccccc1C(F)(F)F (stereo not given) | 109% | 88.5% | 103% | 105% | 119% | 100% | 90.7% | 99.1% | 103% | 88.2%
12 | CC/C(=C(/c1ccc(Cl)cc1)c1ccc(OCCN2CCOCC2)cc1)c1ccccc1 | 98.4% | 63.7% | 104% | 95.5% | 107% | 90.5% | 97.1% | 104% | 98.8% | 99.5%
13 | COc1cc(NS(=O)(=O)C(C)C)cc(-c2cc(-c3ccc(N4CCNCC4)cc3)cnc2N)c1 | 90.8% | 5.48% (active) | 79.6% | 89.8% | 41% | 70.3% | 91.7% | 58.3% | 91.4% | 58.6%
14 | CCOC(=O)c1cnn(-c2ccc(S(N)(=O)=O)cc2)c1N | 132% | 87.7% | 104% | 111% | 95.9% | 161% | 110% | 101% | 96.1% | 98.9%
15 | O=C(Oc1ccc(CO[N+](=O)[O-])cc1)c1ccccc1 | -94.6% (active) | -37.1% (active) | -69.9% (active) | -80.6% (active) | -86.2% (active) | -84.8% (active) | -91.9% (active) | -90% (active) | -78% (active) | -83% (active)
16 | COc1ccc(Nc2ncnc3ccc(-c4cncc(NS(C)(=O)=O)c4)cc23)cc1Cl | 46.9% | 28.1% | 36.2% | 21.6% | 26.8% | 24.9% | 55.8% | 18.9% | 37% | 51.5%
17 | O=C1C(N2CCOCC2)=C(I)C(=O)c2ncccc21 | 84.8% | 4.52% (active) | 87.3% | 87.1% | 72.6% | 71.5% | 97.3% | 82.7% | 85% | 87.1%
18 | Nc1ccccc1SC(CC(=O)c1ccccc1)c1ccc([N+](=O)[O-])cc1 (stereo not given) | 110% and 88% | 68.8% and 13.2% | 112% and 74.5% | 84.1% and 85.2% | 102% and 91.2% | 98.7% and 82.1% | 90.2% and 85.2% | 107% and 105% | 107% and 86.7% | 108% and 85.8%
19 | COc1ccc(/C=N\Nc2nc(SCC(C)C)nc(-c3ccc(OC)cc3)c2C#N)cc1 | 65.2% | 74.6% | 60.1% | 43.5% | 34.5% | 50.9% | -5.63% (active) | 52.6% | 88.1% | 77.6%
20 | C#CCn1cnc2cnc(Nc3cccc(NC(=O)CCl)c3)nc21 | 17.1% [6.25 µM] | 4.47% [6.25 µM] (active) | 28.1% [6.25 µM] | 14.6% [6.25 µM] | -27.5% [6.25 µM] (active) | 6.9% [6.25 µM] (active) | 16.1% [6.25 µM] | -0.618% [6.25 µM] (active) | 1.35% [6.25 µM] (active) | -49.1% [6.25 µM] (active)
21 | Cn1cc(-c2nonc2-c2cn(C)c3ccc(Br)cc23)c2ccccc21 | 53% | 13.3% | 30.2% | 45.5% | 42.4% | 37.3% | 16.4% | -0.366% (active) | 49.5% | 17.7%
22 | Cc1ccc2c(c1)C(C)Cc1c(ncnc1-n1cnc3cc(C)ccc31)N2C (stereo not given) | 10.9% | 6.54% (active) | 76.9% | 38.5% | 21.3% | 25.6% | 2.2% (active) | 16.8% | 25.6% | 17.7%
23 | Cc1ccc2[nH]c(=S)[nH]c(=O)c2c1 | 109% | 97.1% | 102% | 109% | 104% | 100% | 104% | 99.7% | 101% | 101%
